Assay results reported in PubChem BioAssay (EPA / NIEHS).
The source holds several records for some structures; these can differ, active in one and inactive in another. Active and inactive are the calls of the source. How the source made its calls: active means hit-call score of the fitted dose curve at least 0.9, where 1 is the maximum; inactive means score below 0.9.

read-out: CD69, CD69 (gene 969); assay: BSK_LPS_CD69: BioMAP Diversity Plus: LPS Assay for CD69 Biomarker Activity (AID 2284303); conditions: primary human HUVEC with PBMC
Protocol: BSK_LPS is a cell-based, multiplexed-readout assay that uses umbilical vein endothelium and peripheral blood mononuclear cells, a human vascular primary cell co-culture, with measurements taken at 24 hours after chemical dosing in a 96-well plate.BSK_LPS_CD69 is an assay component measured in the BSK_LPS assay. It measures CD69 antibody related to regulation of gene expression using ELISA technology.Data from the assay component BSK_LPS_CD69 was analyzed at the endpoint, BSK_LPS_CD69, in the positive analysis fitting direction relative to DMSO as the negative control and baseline of activity. Using a type of binding reporter, gain or loss-of-signal activity can be used to understand protein changes. To generalize the intended target to other relatable targets, this assay endpoint is annotated to the 'cytokine' intended target family, where the subfamily is 'inflammatory factor'.
The levels of cell surface (or secreted, indicated by the prefix "s") biomarker endpoints were measured by ELISA. Overt cytotoxicity to cells in confluent adherent cultures (all systems other than the BT system) was assessed by measuring total protein levels using sulforhodamine B (SRB) staining in parallel cultures at the time of biomarker measurements, indicated as SRB endpoints. For proliferation assays for adherent cell types, individual cell types are cultured at sub-confluence and relative cell numbers quantified by SRB staining at time points optimized for each system (48 h: 3C and CASM3C systems; 72 h: BT and HDF3CGF systems; 96 h: SAg system). SRB was performed by staining cells with 0.1% SRB after fixation with 10% TCA and reading wells at 560 nm.Viability and proliferation of PBMC (T cells) was quantified by Alamar Blue reduction for the SAg and BT systems. For PBMC viability (referred to as PBMC Cytotoxicity within the assay endpoint names), cells were plated (75,000/well in a 96-well plate) and then chemical samples added for 1 h before addition of activators, SEB and TSST-1 (20 ng/mL final concentration each). Cells were incubated for 90 h. Then, Alamar Blue (20 uL/well) (Invitrogen, Cat DAL1100) was added for 6 h, and the plates were read with a fluorescence microplate reader at 546/580 nm (excitation/emission). For PBMC proliferation, cells were plated and activated as above but incubated for only 16 h prior to addition of Alamar Blue. Plates were read after 6 h.

Q: With `FC(F)(F)COC(OCC(F)(F)F)OCC(F)(F)F` as the compound, how does the outcome read?
A: inactive

Q: For `O=S(=O)(O)CCC(F)(F)C(F)(F)C(F)(F)C(F)(F)C(F)(F)C(F)(F)F`, which outcome is on record?
A: inactive

Q: What about the AC50 of the same compound?
A: 9.47 µM (active)

Q: With `FC(F)C(F)(F)COCC1CO1` (stereo unspecified) as the compound, how does the outcome read?
A: inactive

Q: For `C[Si](C)(C)C(F)(F)C(F)(F)C(F)(F)F`, which outcome is on record?
A: inactive

Q: Which outcome does the source give for `FC(F)(F)C(F)(F)C(F)(F)C(F)(F)C(F)(F)C(F)(F)I` here?
A: inactive

Q: Which outcome does the source give for `OC(O)(C(F)C(O)(O)C(F)(F)F)C(F)(F)F` here?
A: inactive

Q: Which outcome does the source give for `O=C(Cl)C(F)(F)C(F)(F)C(F)(F)C(=O)Cl` here?
A: inactive

Q: `FC(F)=C(F)C(F)(F)C(F)(F)C(F)(F)C(F)(F)C(F)(F)C(F)(F)F` was tested. Which outcome did it give?
A: inactive

Q: For `OCCC(F)(F)C(F)(F)C(F)(F)C(F)(F)F`, which outcome is on record?
A: inactive

Q: How did the outcome turn out when `NCC(F)(F)C(F)(F)C(F)(F)C(F)(F)F` was run?
A: inactive
